In PubChem BioAssay AID1839 (Johns Hopkins Ion Channel Center, 2009) one finds signal change vs control minus 3*SD hit threshold (margin above threshold, higher = more increase) data, which are given here for 100 compounds.

Hit rate of the full screen: of about 2,400 compounds, about 220 (9.2%) were called active.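 The calls were made as follows: active = signal change above the mean of dofetilide-free buffer controls plus 3 SD, so a positive margin; inactive = the rest.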 This excerpt belongs to a sample that is enriched for actives.

The assay can be described thus: thallium signal changes without hERG – cell-based, CHO-K1 parental line, FluxOR thallium flux, counter-screen for hERG block protection project, confirmation (AID 1839).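 Also: compounds applied alone with no dofetilide to cells lacking hERG.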 As to conditions: CHO-K1 parental cells, FluxOR thallium flux fluorescence; at 10 µM.
As for `Cc1ccc(/C(O)=C/C(=O)C(=O)NC23CC4CC(CC(C4)C2)C3)cc1`, the signal change vs control minus 3*SD hit threshold (margin above threshold, higher = more increase) is -22.7% (inactive).

Regarding `Cc1ccc(/C=N/NC(=O)c2cc3ccccc3cc2O)o1`, the signal change vs control minus 3*SD hit threshold (margin above threshold, higher = more increase) was 18.2% (active).

With `C/C(=N\NC(N)=S)c1ccncc1`, the signal change vs control minus 3*SD hit threshold (margin above threshold, higher = more increase) is -26.5% (inactive). The value for `CC(C)(C)c1ccc(C(=O)NC(=S)Nc2nc3c(s2)CCCC3)cc1` was -9.2% (inactive); that for `CCn1c(SCC(=O)NC(=O)NCc2ccco2)nc2sc(C)c(C)c2c1=O` was -17.8% (inactive). For `COC(=O)c1sccc1NC(=S)N1CCN(C)CC1`, the signal change vs control minus 3*SD hit threshold (margin above threshold, higher = more increase) was -34.3% (inactive). The figure for `COc1ccccc1NC(=S)NC(=O)c1ccc(-c2ccc(Cl)cc2)o1` is -22.6% (inactive). The figure for `CCOc1ccc2nc(/N=C/c3nc(-c4ccccc4)oc3O)sc2c1` is -18.5% (inactive). For `CCC(=O)Nc1ccc(N2CCOCC2)c(S(=O)(=O)Nc2ccc(OC)cc2)c1`, the signal change vs control minus 3*SD hit threshold (margin above threshold, higher = more increase) was -21.7% (inactive). The figure for `CCCn1c(SCC(=O)N2CCN(C(C)=O)CC2)nc2sc3c(c2c1=O)CCC3` is -6.2% (inactive); for `CCOc1ccccc1NC(=O)C(=O)CC(=O)c1ccc(OC)cc1` it is -20.6% (inactive); for `Cn1c(=S)[nH]c2scc(-c3cccs3)c2c1=O` it is 27.9% (active). For the compound `Cc1cc(=O)[nH]c(SCC(=O)NC2CCCCC2)n1`, the signal change vs control minus 3*SD hit threshold (margin above threshold, higher = more increase) is -27% (inactive). The figure for `Cc1ccnc(SCCn2c(N3CC(C)OC(C)C3)nc3c2c(=O)n(C)c(=O)n3C)n1` (stereo not given) is -31.9% (inactive). The value for `CC(C)(C)c1ccc(C(=O)NC(=S)N2CCCCCC2)cc1` was -12.4% (inactive); that for `O=C(Cn1nnc(-c2cccc(C(F)(F)F)c2)n1)N1CCCCCC1` was -29.6% (inactive). The figure for `Cc1sc2nc(CN3CCOCC3)[nH]c(=S)c2c1C` is 21.4% (active); for `Cc1nn(-c2ccccc2)c(Cl)c1/C=C1\SC(=S)NC1=O` it is 26.5% (active).

`O=C(NC(=S)Nc1cccc(C(F)(F)F)c1)c1csnn1`: the signal change vs control minus 3*SD hit threshold (margin above threshold, higher = more increase) is 52.4% (active). The figure for `CCc1c(C)sc(NC(=O)CN2CCN(C(=O)c3ccco3)CC2)c1C(=O)OC` is -35.4% (inactive). The value for `COc1ccc(-c2cc(C(F)(F)F)nc(SCC(=O)NCc3cccs3)n2)cc1` was -17.2% (inactive). With `Cc1ccc2[nH]c3c(c2c1)CNCC3`, the signal change vs control minus 3*SD hit threshold (margin above threshold, higher = more increase) was -32% (inactive). The value for `COC(=O)CSc1nc(N2CCCCC2)c2c(c1C#N)CCCC2` was -8.9% (inactive). The figure for `CN(Cc1ccccc1)C(=S)NC(=O)c1cccs1` is -20.6% (inactive); for `CCOc1cc(N2CCOCC2)c(OCC)cc1NC(=O)Cc1ccccc1` it is -13.5% (inactive). The figure for `O=C(O)c1ccccc1P(=O)(c1ccccc1)c1ccccc1` is -29.2% (inactive); for `CCOC(=O)c1c(C)[nH]c(C)c1S(=O)(=O)N1CCCCC1` it is -27.3% (inactive); for `O=C(NC(=S)Nc1ccccc1)c1cccs1` it is -16.6% (inactive).

As for `CNC(=O)c1ccc(NC(=O)CN2c3cccc4cccc(c34)S2(=O)=O)cc1`, the signal change vs control minus 3*SD hit threshold (margin above threshold, higher = more increase) was -22% (inactive). The value for `CCCn1c(SCC(N)=O)nc2c(c1=O)C1(CCCC1)Cc1ccccc1-2` was -7.7% (inactive).

`Cc1cccc(NC(=S)NC(=O)c2ccco2)c1C`: the signal change vs control minus 3*SD hit threshold (margin above threshold, higher = more increase) is 20% (active).

Regarding `COc1ccc2nc(NC(=S)NC(=O)c3ccco3)sc2c1`, the signal change vs control minus 3*SD hit threshold (margin above threshold, higher = more increase) is 0.7% (active).

`Cc1cccc(C)c1NC(=O)Cn1cnc2c(=O)n(C)c(=O)n(C)c21`: the signal change vs control minus 3*SD hit threshold (margin above threshold, higher = more increase) is -26.9% (inactive). As to `CCOC(=O)c1n[nH]n2c1nc(=S)c1ccccc12`, the signal change vs control minus 3*SD hit threshold (margin above threshold, higher = more increase) was 12.1% (active). As to `CCOC(=O)c1c(NC(=O)/C=C/c2ccco2)sc(C)c1C`, the signal change vs control minus 3*SD hit threshold (margin above threshold, higher = more increase) is -32.2% (inactive). The figure for `O=C1CSC(=S)N1/N=C/c1cc(Br)ccc1O` is -42.6% (inactive). The value for `CCN(CC)S(=O)(=O)c1cc(OC)ccc1N=Nc1ccc(O)c2ncccc12` was 5.8% (active); that for `CCCSC(=S)c1c(C)[nH]n(-c2ccccc2)c1=O` was -12.5% (inactive). The figure for `O=C1C2CC=CCC2C(=O)N1c1ccc(Cc2ccncc2)cc1` (stereo not given) is -16% (inactive). As to `COc1ccc(-n2c(SCc3ccccn3)nc3c(c2=O)SCC3)cc1OC`, the signal change vs control minus 3*SD hit threshold (margin above threshold, higher = more increase) was -16.3% (inactive). The figure for `COC(=O)C1=NN(C(=O)c2ccc(C)cc2)C(O)(c2ccc(Cl)cc2)C1` (stereo not given) is 46.4% (active).

`CCOC(=O)C1=C(O)c2ccccc2C(=O)/C1=C\c1ccc(CC)cc1`: the signal change vs control minus 3*SD hit threshold (margin above threshold, higher = more increase) is -14.9% (inactive). The figure for `C/C(=N/NC(=O)c1cc2ccccc2cc1O)c1ccco1` is 3.4% (active); for `CC(C)(C)NC(=O)C(=O)NNC(=O)COc1ccc(Br)cc1` it is 6.9% (active). With `CCOC(=O)c1cnc(-n2nc(C)cc2C)nc1Nc1cccc(C(=O)O)c1`, the signal change vs control minus 3*SD hit threshold (margin above threshold, higher = more increase) is -22.1% (inactive). The value for `COC(=O)C(C)Sc1nnc(Cc2cc(=O)[nH]c(=O)[nH]2)n1-c1cccc(OC)c1` (stereo not given) was -26% (inactive); that for `O=C(O)CSc1nc2ccccc2nc1Cc1ccccc1F` was -22.7% (inactive); that for `S=C(NCCc1ccccc1)N/N=C/c1c(Cl)cccc1Cl` was -34.7% (inactive). The value for `CC(Oc1ccc(Cl)cc1Cl)C(=O)NC(=S)N1CCc2ccccc21` (stereo not given) was -7.9% (inactive); that for `CC1Cc2ccccc2N1C(=S)NC(=O)C1(C)CC1(Cl)Cl` (stereo not given) was 11.2% (active). The value for `Cc1cccc(NC(=O)C(=O)NNC(=O)c2ccc(C(C)(C)C)cc2)c1` was 44.5% (active); that for `CN(C)c1ccc(N=Nc2ccc(C(=O)O)cc2)cc1` was -27.2% (inactive); that for `S=c1nc(SCc2ccccc2)[nH]c2ccccc12` was 40.3% (active).

For the compound `O=C1N2CCSC2=NC1(NS(=O)(=O)c1ccccc1)C(F)(F)F` (stereo not given), the signal change vs control minus 3*SD hit threshold (margin above threshold, higher = more increase) was -19% (inactive). The figure for `COc1ccc(C(CC(=O)N2CCOCC2)c2c(O)cc(OC)cc2OC)cc1` (stereo not given) is -27.3% (inactive); for `CCOC(=O)N1CCN(C(=O)c2ccc(C)c(S(=O)(=O)Nc3ccccc3)c2)CC1` it is -15% (inactive). The value for `Cc1ccccc1Cc1c(C)nc2c(C(=O)NCc3ccc4c(c3)OCO4)cnn2c1C` was -30.9% (inactive); that for `O=C(C1CC(=O)N(c2ccc3c(c2)OCCO3)C1)N1CCCC(C(F)(F)F)C1` (stereo not given) was -31.3% (inactive); that for `Oc1ccc(Cl)cc1C1=NNC(c2cccs2)C1` (stereo not given) was -19.1% (inactive). The figure for `Fc1cccc(C2NN=C(c3ccccc3)S2)c1` (stereo not given) is -15.8% (inactive); for `COc1cc(Cl)c(C)cc1NC(=O)CSc1sc2c(O)cc(=O)[nH]c2c1C#N` it is -30.6% (inactive); for `CC(NC(=S)NC1CCCCC1)c1ccccc1` (stereo not given) it is -19.6% (inactive). In the case of `COc1cccc(C(=O)CC(=O)C(=O)Nc2ccc(C)cc2Cl)c1`, the signal change vs control minus 3*SD hit threshold (margin above threshold, higher = more increase) was -9.2% (inactive). For `COc1ccc(C(=O)NNC(=O)C(=O)NC2CCCCC2)cc1`, the signal change vs control minus 3*SD hit threshold (margin above threshold, higher = more increase) was -33.5% (inactive). As for `COC(=O)c1sc(NC(=S)NC(=O)c2ccc(C)cc2)nc1C`, the signal change vs control minus 3*SD hit threshold (margin above threshold, higher = more increase) was -19.1% (inactive).

In the case of `C/C(Nc1cccc(F)c1)=C(/C#N)C(N)=O`, the signal change vs control minus 3*SD hit threshold (margin above threshold, higher = more increase) is -24.1% (inactive). The value for `O=c1c2cc(Br)ccc2nc(-c2ccccc2)n1O` was 5.2% (active); that for `O=[N+]([O-])c1cccc(/C=C/c2nc(C=Nc3ccccc3)c(O)o2)c1` was -34.1% (inactive); that for `O=C(Nc1nc(-c2ccccc2)c(-c2ccccc2)o1)c1ccc(F)cc1` was -18.6% (inactive). The figure for `CCc1nnc(NC(=O)C2CCCCN2S(=O)(=O)c2ccccc2)s1` (stereo not given) is -23% (inactive).

For `Cc1onc(-c2ccccc2)c1C(=O)NC(=S)Nc1sc2c(c1C#N)CCC(C)C2` (stereo not given), the signal change vs control minus 3*SD hit threshold (margin above threshold, higher = more increase) is -18.7% (inactive). For `Cc1cc2c(cc(C(=O)OC(C(=O)NCc3ccco3)C(C)C)n2C)o1` (stereo not given), the signal change vs control minus 3*SD hit threshold (margin above threshold, higher = more increase) is -12.7% (inactive).

On to `Oc1oc(-c2cccc3ccccc23)nc1/C=N/c1nccs1`, for which the signal change vs control minus 3*SD hit threshold (margin above threshold, higher = more increase) was -19.4% (inactive).

Turning to `O=C(NC(=S)Nc1nc2ccccc2s1)c1ccco1`, the signal change vs control minus 3*SD hit threshold (margin above threshold, higher = more increase) was 9.2% (active). The figure for `CC(C)(C)NC(=O)C(=O)NNC(=O)COc1ccccc1` is -32.8% (inactive); for `CCC(C)n1c(=S)[nH]c2ccccc2c1=O` (stereo not given) it is -5.7% (inactive). The value for `CCOc1ccccc1NC(=S)NC(=O)c1ccco1` was -16.7% (inactive); that for `S=c1[nH]c2ccc(Cl)cc2s1` was 36.9% (active); that for `O=C(NC(=S)Nc1nc2c(s1)CCCC2)c1ccc(C(=O)c2ccccc2)cc1` was -36.7% (inactive). The figure for `COc1cccc(C=NCCCN=Cc2cccc(OC)c2O)c1O` is 0.5% (active).

For the compound `COc1ccc(OCC(=O)Nc2c3c(nn2-c2ccc(OC)cc2)CS(=O)(=O)C3)cc1`, the signal change vs control minus 3*SD hit threshold (margin above threshold, higher = more increase) was -14.9% (inactive). The value for `S=C(Nc1ccc(Cl)cc1)c1nc2ccccc2s1` was 10.2% (active). The value for `CCN(CC)C(=O)CN1C(=O)c2cccc3cccc(c23)C1=O` was -21.1% (inactive); that for `CC(C)Sc1nc2ccccc2n2cnnc12` was -29.7% (inactive); that for `C=CCc1cc(Cl)ccc1OCCOCCN(C)C` was -30% (inactive). Turning to `Cc1ccc(C(=O)Sc2cccccc2=O)cc1`, the signal change vs control minus 3*SD hit threshold (margin above threshold, higher = more increase) is -20.3% (inactive). The value for `CSc1nc(=S)cc(C)[nH]1` was -16.8% (inactive); that for `COc1ccc(OC)c(S(=O)(=O)NCc2cn3cccc(C)c3n2)c1` was -37.6% (inactive); that for `CCOC(=O)c1c(NS(=O)(=O)c2ccc(Br)cc2)sc2c1CCC2` was 32.6% (active). The value for `Cc1[nH]n(-c2ccc(F)cc2)c(=O)c1/C=N/c1sc2c(c1C#N)CCCC2` was -1.9% (inactive). The value for `Cc1ccnc(N2CCC(C(=O)Nc3ccc(Oc4ccccc4)cc3)CC2)n1` was -28.4% (inactive). Regarding `CCc1ccc2[nH]c(=O)c(-c3ccccc3)c(O)c2c1`, the signal change vs control minus 3*SD hit threshold (margin above threshold, higher = more increase) was -28.9% (inactive). The figure for `O=C(N/N=C/c1ccc(OC(F)F)cc1)C1=COCCO1` is -28.8% (inactive). For `Cc1nn(-c2ccc(Cl)cc2)c2sc(C(=O)c3c(N)n(C)c(=O)n(C)c3=O)cc12`, the signal change vs control minus 3*SD hit threshold (margin above threshold, higher = more increase) is -34.5% (inactive). Regarding `O=c1cc(-c2ccccc2)cc(-c2ccccc2)n1O`, the signal change vs control minus 3*SD hit threshold (margin above threshold, higher = more increase) was -22.5% (inactive). The figure for `Cc1nn(C)c(C(=O)NC(=S)Nc2ccc([N+](=O)[O-])cc2)c1Cl` is -13.2% (inactive); for `Cc1cccc(N/C(N)=N/c2nc(C)cc(=O)[nH]2)c1` it is -33% (inactive); for `Cc1cccc(NC(=O)CN2C(=O)S/C(=C\c3cccn3-c3cccc(C(=O)O)c3)C2=O)c1` it is -27.2% (inactive). Regarding `Cc1ccc(N=Nc2ccc(O)c3ncccc23)cc1`, the signal change vs control minus 3*SD hit threshold (margin above threshold, higher = more increase) is -33.4% (inactive). The figure for `CCOc1ccc2nc(/N=C/c3nc(-c4ccc(Br)cc4)oc3O)sc2c1` is -17.1% (inactive).
